Source: PubChem BioAssay (several laboratories)
GRIN3A LBD mod – NR3A (human) ligand-binding domain modulation. NR3A LBD differential scanning fluorimetry, Tm shift; 0% = protein alone, 100% = glycine-bound protein. Tm shift relative to glycine control, % at 25 µM. actives 2.5% (n = 340,000);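 active means melting temperature shift of at least 10% of the positive control shift, at one fixed dose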
CRFBP-R2 block – blocks CRF-induced signaling of the CRF-BP/CRF-R2 complex. HEK293 CRF-R2/CRF-BP, CRF-induced calcium fluorescence. actives 0.59% (n = 350,000). inhibition, % at 11.8 µM;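 active means inhibition of the ligand-induced calcium signal above about 50% at the single tested concentration, limit read from the data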
TMEM16A inh – blocks the mouse calcium-activated chloride channel TMEM16A | Q8BHY3 | HEK293 TMEM16A/YFP iodide influx fluorescence, ionomycin | normalized B-score (activity score, 25-100; higher = stronger inhibition) at 10 µM | actives 1.2% (n = 310,000);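 active means ratio plate-corrected score three or more library SD toward inhibition, starting fluorescence score within five deviations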;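 further: score derived from kinetic fluorescence span divided by baseline fluorescence per well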
Target sequence (Q8BHY3 whole entry, looked up): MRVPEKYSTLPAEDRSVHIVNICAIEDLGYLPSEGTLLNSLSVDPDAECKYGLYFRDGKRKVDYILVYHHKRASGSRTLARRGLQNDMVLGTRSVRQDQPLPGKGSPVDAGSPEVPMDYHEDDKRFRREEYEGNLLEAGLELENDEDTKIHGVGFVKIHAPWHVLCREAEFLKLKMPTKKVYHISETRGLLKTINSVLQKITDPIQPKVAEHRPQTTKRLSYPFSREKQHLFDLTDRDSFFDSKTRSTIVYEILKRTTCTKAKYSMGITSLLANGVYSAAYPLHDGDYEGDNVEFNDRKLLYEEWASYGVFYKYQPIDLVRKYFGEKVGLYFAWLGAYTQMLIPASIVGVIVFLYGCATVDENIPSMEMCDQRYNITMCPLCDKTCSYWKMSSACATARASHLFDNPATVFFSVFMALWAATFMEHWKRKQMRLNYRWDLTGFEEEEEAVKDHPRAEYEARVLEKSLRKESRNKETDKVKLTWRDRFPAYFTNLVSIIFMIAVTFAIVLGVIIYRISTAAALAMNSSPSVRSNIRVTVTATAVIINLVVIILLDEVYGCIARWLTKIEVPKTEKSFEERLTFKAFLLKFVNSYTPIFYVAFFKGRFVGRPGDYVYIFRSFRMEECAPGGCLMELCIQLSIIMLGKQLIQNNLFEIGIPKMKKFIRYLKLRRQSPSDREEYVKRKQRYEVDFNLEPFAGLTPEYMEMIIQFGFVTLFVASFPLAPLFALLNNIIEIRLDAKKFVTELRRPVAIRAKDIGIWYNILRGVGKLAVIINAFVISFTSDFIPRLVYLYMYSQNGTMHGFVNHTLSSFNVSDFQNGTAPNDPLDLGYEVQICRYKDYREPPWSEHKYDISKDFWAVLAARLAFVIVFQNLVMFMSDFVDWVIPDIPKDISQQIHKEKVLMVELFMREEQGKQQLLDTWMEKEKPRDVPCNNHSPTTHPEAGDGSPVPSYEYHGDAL
ANO1 activ – activates or potentiates the mouse TMEM16A chloride channel; Q8BHY3; HEK293 TMEM16A/YFP-H148Q/I152L, iodide quench fluorescence; hits give low values; B-score at 10 µM; actives 0.3% (n = 340,000);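 active means fluorescence-ratio B-score plate-corrected deviation score at least 3 library SD below zero, with starting fluorescence score within 5 deviations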;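 further: channel opened by trigger with iodide after compound preincubation; score built on the fluorescence ratio of max minus min over baseline; more negative score means more quench and so TMEM16A activation or potentiation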
CRFBP-R2 agonist – agonists of human CRF-binding protein/CRF-R2 receptor complex; activation, % at 13.2 µM; HEK293 CRF-R2/CRF-BP, calcium dye fluorescence (FLIPR); percent of saturating CRF peptide response; actives 0.46% (n = 350,000);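 active means activation of at least 50%, plus an integration ratio under a set limit after plate pattern correction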;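 further: plate controls were neutral control wells without compound for no effect and CRF at EC100 for full effect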
MPTP inh – inhibitors of mitochondrial permeability transition pore | isolated mouse mitochondria, Ca2+ swelling absorbance, 30 min | inhibition, % at 10 µM | actives 1.4% (n = 360,000);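 active means inhibition of 50% or more, scaled per plate between neutral and stimulator controls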;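 further: 0% = DMSO wells given calcium and 100% = 1 mM EGTA wells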
The depositor's hits bear a star. Shown are actives, neighbours in structure and some others; about 5.1% of the full set was active somewhere.

Results for O=C(CCc1ccccc1)NNC(=O)Nc1ccc(Br)cc1 ?
GRIN3A LBD mod: 11.9*; CRFBP-R2 block: -0.8; TMEM16A inh: inactive; ANO1 activ: inactive; CRFBP-R2 agonist: -0.1; MPTP inh: 40.4

Results for CCN1/C(=C/C=C/c2oc3ccc4ccccc4c3[n+]2CC)Oc2ccc3ccccc3c21 ?
GRIN3A LBD mod: 0.8; CRFBP-R2 block: -219.1; TMEM16A inh: inactive; CRFBP-R2 agonist: 153.3*

What do the screens show for `Cc1cc([N+](=O)[O-])ccc1Nc1nc2ccccc2n2cnnc12`?
GRIN3A LBD mod: 37.2*; CRFBP-R2 block: -31.6; TMEM16A inh: inactive; ANO1 activ: inactive; CRFBP-R2 agonist: -2.0; MPTP inh: 0.6

Results for COc1ccc2c(c1)C=C(CN1CCC(CO)(CCc3ccccc3)CC1)CO2 ?
GRIN3A LBD mod: -1.1; CRFBP-R2 block: -86.5; TMEM16A inh: inactive; ANO1 activ: inactive; CRFBP-R2 agonist: 6.5; MPTP inh: 0.2

Results for O=C(/C=C/c1cccs1)c1ccco1 ?
GRIN3A LBD mod: -2.2; CRFBP-R2 block: 20.4; ANO1 activ: inactive; CRFBP-R2 agonist: 5.3; MPTP inh: 2.8

How did CCOC(=O)C1CCCN(C(=O)COC(=O)c2cccs2)C1 (stereo not drawn) do in these assays?
GRIN3A LBD mod: 1.8; CRFBP-R2 block: 94.5*; ANO1 activ: inactive; CRFBP-R2 agonist: -1.8; MPTP inh: -0.4

Results for CN(C(=O)c1ccc(C#N)cc1)c1nnc(-c2cnccn2)s1 ?
GRIN3A LBD mod: -0.7; CRFBP-R2 block: 6.0; TMEM16A inh: inactive; ANO1 activ: -5.2*; CRFBP-R2 agonist: -1.3; MPTP inh: 0.5

What do the screens show for `O=C(C1COc2ccccc2O1)N1CCN(Cc2ccc(Br)cc2F)CC1` (stereo not drawn)?
GRIN3A LBD mod: -1.3; CRFBP-R2 block: 9.8; TMEM16A inh: inactive; ANO1 activ: inactive; CRFBP-R2 agonist: -1.1; MPTP inh: 2.0

Results for C/C(=N\Nc1nc2ccccc2nc1C)c1ccccc1O ?
GRIN3A LBD mod: 2.4; CRFBP-R2 block: -11.4; TMEM16A inh: inactive; ANO1 activ: inactive; CRFBP-R2 agonist: -0.5; MPTP inh: 10.9

Results for C=CCn1cnc2c(c1=O)c1nc3ccccc3nc1n2/N=C/c1cc(OC)c(OC)c(OC)c1 ?
GRIN3A LBD mod: -2.8; CRFBP-R2 block: -40.2; TMEM16A inh: inactive; ANO1 activ: inactive; CRFBP-R2 agonist: 3.4; MPTP inh: -1.3

Results for COc1ccc(-c2noc(N3CCCC(C(=O)Nc4ccccc4F)C3)n2)cc1 (stereo not drawn) ?
GRIN3A LBD mod: 12.8*; CRFBP-R2 block: 26.9; TMEM16A inh: inactive; ANO1 activ: inactive; CRFBP-R2 agonist: -1.4; MPTP inh: 1.4

What do the screens show for `COc1ccc2[nH]c(=O)c(CN(CCO)S(=O)(=O)c3ccc(C)cc3)cc2c1`?
GRIN3A LBD mod: -0.9; CRFBP-R2 block: 7.4; TMEM16A inh: inactive; ANO1 activ: inactive; CRFBP-R2 agonist: -0.1; MPTP inh: 0.7

Results for CC(C)CN1C(=O)c2ccc(C(=O)Nc3ccccn3)cc2C1=O ?
GRIN3A LBD mod: -1.0; CRFBP-R2 block: 3.5; TMEM16A inh: inactive; ANO1 activ: inactive; CRFBP-R2 agonist: -0.7; MPTP inh: 0.5

Results for COC(=O)C1=NN(C(=O)c2cccc(Cl)c2)C(O)(C(C)(C)C)C1 (stereo not drawn) ?
GRIN3A LBD mod: -2.1; CRFBP-R2 block: 36.7; TMEM16A inh: inactive; ANO1 activ: inactive; CRFBP-R2 agonist: 88.5*; MPTP inh: 1.3

How did COc1ccc(CN(C(=S)Nc2ccccc2)C2CC(=O)N(c3ccc(F)cc3)C2=O)cc1 (stereo not drawn) do in these assays?
GRIN3A LBD mod: 31.9*; CRFBP-R2 block: -13.4; TMEM16A inh: inactive; ANO1 activ: inactive; CRFBP-R2 agonist: 2.9; MPTP inh: 4.1

Results for O=C(/C=C/c1ccccc1)Nc1cccc(C(=O)NCCc2ccccc2)c1 ?
GRIN3A LBD mod: 17.5*; CRFBP-R2 block: 11.0; ANO1 activ: inactive; CRFBP-R2 agonist: -2.0; MPTP inh: 1.5

How did CCOC(=O)N1CCN(C(=O)c2ccccc2N(Cc2ccccc2)S(=O)(=O)c2ccccc2)CC1 do in these assays?
GRIN3A LBD mod: -2.0; CRFBP-R2 block: 8.7; TMEM16A inh: inactive; ANO1 activ: inactive; CRFBP-R2 agonist: -0.4; MPTP inh: 1.2

Results for O=Cc1nccc2ccccc12 ?
GRIN3A LBD mod: -0.2; CRFBP-R2 block: -38.3; ANO1 activ: -6.51*; CRFBP-R2 agonist: 2.9; MPTP inh: -1.7

What do the screens show for `Cc1c(C(=O)Nc2ccc3c(c2)OCO3)sc2nc(-c3ccccc3)cn12`?
GRIN3A LBD mod: 26.5*; CRFBP-R2 block: -43.2; TMEM16A inh: inactive; ANO1 activ: inactive; CRFBP-R2 agonist: -1.3; MPTP inh: 9.3

What do the screens show for `O=C(NC(C(=O)c1ccccc1)N1CCCCCC1)c1ccco1` (stereo not drawn)?
GRIN3A LBD mod: 0.8; CRFBP-R2 block: -9.5; TMEM16A inh: inactive; ANO1 activ: inactive; CRFBP-R2 agonist: 1.7; MPTP inh: 0.4

Results for CCCCn1c(=O)[nH]c2nc3cc(N)ccc3nc2c1=O ?
GRIN3A LBD mod: -0.8; CRFBP-R2 block: -298.2; TMEM16A inh: inactive; ANO1 activ: inactive; CRFBP-R2 agonist: 232.3*; MPTP inh: 3.1

Results for COc1ccc(-c2cc(N)n(S(=O)(=O)c3c(F)c(F)c(F)c(F)c3F)n2)cc1OC ?
GRIN3A LBD mod: -2.8; CRFBP-R2 block: 30.0; TMEM16A inh: 100*; ANO1 activ: inactive; CRFBP-R2 agonist: 4.7; MPTP inh: 1.2

What do the screens show for `COc1ccccc1C(=O)NCCC(=O)N1CCN(c2ccccc2O)CC1`?
GRIN3A LBD mod: -0.4; CRFBP-R2 block: 70.6*; TMEM16A inh: inactive; ANO1 activ: inactive; CRFBP-R2 agonist: 0.2; MPTP inh: -0.1

Results for OCC1(Cc2cccc(Cl)c2)CCCN(Cc2ccc(F)c(F)c2)C1 (stereo not drawn) ?
GRIN3A LBD mod: -0.2; CRFBP-R2 block: -18.1; TMEM16A inh: inactive; ANO1 activ: inactive; CRFBP-R2 agonist: 1.1; MPTP inh: 0.7

What do the screens show for `N#Cc1cccc(NCC(=O)Nc2ccc3c(c2)OCCO3)c1`?
GRIN3A LBD mod: 0.1; CRFBP-R2 block: 80.4*; TMEM16A inh: inactive; ANO1 activ: inactive; CRFBP-R2 agonist: -2.7; MPTP inh: -1.9

Results for COCCCn1c(SCC(=O)Nc2ccccc2F)nnc1-c1ccoc1C ?
GRIN3A LBD mod: -0.4; CRFBP-R2 block: 102.9*; TMEM16A inh: inactive; ANO1 activ: inactive; CRFBP-R2 agonist: -0.7; MPTP inh: -0.3

What do the screens show for `CC(=O)c1cccc(NS(=O)(=O)c2cc3c(cc2C)N(C(C)=O)CCO3)c1`?
GRIN3A LBD mod: -0.2; CRFBP-R2 block: -3.3; TMEM16A inh: inactive; ANO1 activ: inactive; CRFBP-R2 agonist: -1.2; MPTP inh: -1.0
